The full ranking holds about 9,900 sequences; the median of “r (bound/input frequency ratio)” is about 0.7, and the highest 2% start at about 6.5. The entries come from a sample that favours the highest values as a whole.
B1: ENSMUSG00000029028.209|Lrrc47 (ssRNA)
RNA: GGGAGUUCUACAGUCCGACGAUCGCUUCGAUAUCCGCAUGCUACAGCAGCUGCACAGAGGACUUGGUGGCCCCGUGCCUUGCCAUCUGGCUGAGAAGAGAACCAGACCCUCAGCCUUCCCCCUCGACACCUUCUCGUUGGUGACCUCUGACCUUAAAGGACCAUUUCUACCUUCUGUAAAAGAACACCUGUUUGGGGUUGCGUGCGGCUUUCAUCCUAAGGCCGUGCGAGAGCCGUUAGCUGUCAGAACUAGUGAAGCUCCAGGCUCCUCGUGGCAGACCCUGGACAACGCUGGUAGCUGUUCCUCUUGCGGUCGCACUAGUGUGGAAUUCUCGGGUGUCAAGG
B2: ENSMUSG00000029636.505|Wasf3|28:32 (ssRNA)
RNA: GGGAGUUCUACAGUCCGACGAUCGCUUCGAUAUCCGCAUGCUAAUCAUUUAUGAGCAUAGGAUGAUGAGGCACACAAAGCUUUGUAAUAUUUUCAGCAGAAAUGCGUGAUACAUUUGAAUCCAUUGAGGUCUGGAGGGAGGGUAUCAGCCAGAGUAGCAAGGCGGUUUUGUUUAUUUGUUUGUUUUUUUGUUUGUUUGUUUUAUGAAGGAGAGUAUCUGUUAUCUUGCAGUAUUAUCAAUGCAGUUGUAAAUUGAAUCUAAAGUGGUAUUUAAAACUGUCAAACAAUUUUUAAUCUGUUUGUACUCUUGCGGUCGCACUAGUGUGGAAUUCUCGGGUGUCAAGG
B3: ENSMUSG00000031028.267|Tub (ssRNA)
RNA: GGGAGUUCUACAGUCCGACGAUCGCUUCGAUAUCCGCAUGCUAUGCUUUGAAAUAGAUAUGUUUGGAAACGCUAAGUAGAAGUUUAAAAAGUAGAGUCAUGUAGAGUCAUGCUUUGAAUAUGUGGGUCAUGCUUUAGAUAUGAAGAGGCUAUGCAGGUAAGGAGGCUGGAUUGAUGUAAAUGGAAGUAGUACUUUAAGAAAGCUCUAGAUUUCCCAGGUUGGACACUCGACGAAAGGCACACCUGCUGCAGCAGGUUCUGACACACCUGAGCCAUACAUUGCCAUCAGAGAACCCUCAGCGAGCUCUUGCGGUCGCACUAGUGUGGAAUUCUCGGGUGUCAAGG
B4: ENSMUSG00000043670.108|Diras1 (ssRNA)
RNA: GGGAGUUCUACAGUCCGACGAUCGCUUCGAUAUCCGCAUGCUACUUUCACCUGAUCCUGUCCUUUCCCCGUGACCUCUGACCUGUGGCCUUCCCUGGGUCCAGAACACCCCUGUCCUCUCCUGUCUGCACACCAGGGUGGAUGGGCCCGAGGGCUGGGCCUCAGGCACCAGGCAAUAAACACAGGGCCUGCAGCAAUGCCCUGGCCACCCCGAGUACCACCUCUGGAAUAGCAGACGCCCACAGCACAAGCCCAGGACUGUCCCUUCAGGGGAGGCACACUGGAACCCUGAACUUGGAGUGUGCUCUUGCGGUCGCACUAGUGUGGAAUUCUCGGGUGUCAAGG
B5: ENSMUSG00000061578.1206|Ksr2 (ssRNA)
RNA: GGGAGUUCUACAGUCCGACGAUCGCUUCGAUAUCCGCAUGCUAUAUGGACACACUAGAAAGCCCAUCCUAGGUCUUUCCAUGGUCUCUCACACCCCUGUCCCCGUCCCCUCCACCCCCCGGCAGCAUGCUUCACUCUAUGAAUGAGCCGCUGGGAUAUUGACAUGGAGAUGUGUUGAUGGAAAAAGCCUCCACACCCAACAUAACUCUCCAGAGAGAUAUUGAAAGUGAUGGGCAGAGAGUCUGACAAUGACCCAGGGGUCAUUGUGAGUCCUAGGCUGAAUCUGUAAUGGGGUCCAAAGUGCCUCUUGCGGUCGCACUAGUGUGGAAUUCUCGGGUGUCAAGG
B6: ENSMUSG00000022095.191|Fam160b2 (ssRNA)
RNA: GGGAGUUCUACAGUCCGACGAUCGCUUCGAUAUCCGCAUGCUACCUGGGCAAGGAGGAGCAGGCCAGAGCCCCUUUUGCUUCCUUUUCCUGCCCAUGCCACCUCUCGAAGCCGGGCACAGGUUGCCAGGAGGUGACAUGAAAGAGGAGGAAACUCCAUGACCUCUACAUCCCCCGCAGUCCUCCCAGCGGGGGAGGACUUCUCUGCUGCUCCGAAGAACAUCAUGCACUCCUGUGUGUGUGUGUGAGUGUGUGUGUGUGUGUGUGUGUGUGUGUGUGUGUAUGUGUGUGUAUAUGUGUGUGUGCUCUUGCGGUCGCACUAGUGUGGAAUUCUCGGGUGUCAAGG
B7: ENSMUSG00000022095.184|Fam160b2 (ssRNA)
RNA: GGGAGUUCUACAGUCCGACGAUCGCUUCGAUAUCCGCAUGCUACAGGCAUUACCUCACAACAGGCCUGCAGUUGUUGGCUUCCCUCCUGGGCAAGGAGGAGCAGGCCAGAGCCCCUUUUGCUUCCUUUUCCUGCCCAUGCCACCUCUCGAAGCCGGGCACAGGUUGCCAGGAGGUGACAUGAAAGAGGAGGAAACUCCAUGACCUCUACAUCCCCCGCAGUCCUCCCAGCGGGGGAGGACUUCUCUGCUGCUCCGAAGAACAUCAUGCACUCCUGUGUGUGUGUGUGAGUGUGUGUGUGUGUGCUCUUGCGGUCGCACUAGUGUGGAAUUCUCGGGUGUCAAGG
B8: ENSMUSG00000022095.183|Fam160b2 (ssRNA)
RNA: GGGAGUUCUACAGUCCGACGAUCGCUUCGAUAUCCGCAUGCUACGGCGCCAGGCAUUACCUCACAACAGGCCUGCAGUUGUUGGCUUCCCUCCUGGGCAAGGAGGAGCAGGCCAGAGCCCCUUUUGCUUCCUUUUCCUGCCCAUGCCACCUCUCGAAGCCGGGCACAGGUUGCCAGGAGGUGACAUGAAAGAGGAGGAAACUCCAUGACCUCUACAUCCCCCGCAGUCCUCCCAGCGGGGGAGGACUUCUCUGCUGCUCCGAAGAACAUCAUGCACUCCUGUGUGUGUGUGUGAGUGUGUGUGCUCUUGCGGUCGCACUAGUGUGGAAUUCUCGGGUGUCAAGG
B9: ENSMUSG00000022095.184|Fam160b2|231:244;246:260 (ssRNA)
RNA: GGGAGUUCUACAGUCCGACGAUCGCUUCGAUAUCCGCAUGCUACAGGCAUUACCUCACAACAGGCCUGCAGUUGUUGGCUUCCCUCCUGGGCAAGGAGGAGCAGGCCAGAGCCCCUUUUGCUUCCUUUUCCUGCCCAUGCCACCUCUCGAAGCCGGGCACAGGUUGCCAGGAGGUGACAUGAAAGAGGAGGAAACUCCAUGACCUCUACAUCCCCCGCAGUCCUCCCAGCGGGGGAGGACUUCUCUGCUGCUCCGAAGAACAUCAUGCACUCCACACACACACACACACACACACACACACACCUCUUGCGGUCGCACUAGUGUGGAAUUCUCGGGUGUCAAGG
B10: ENSMUSG00000022095.186|Fam160b2|219:232;234:260 (ssRNA)
RNA: GGGAGUUCUACAGUCCGACGAUCGCUUCGAUAUCCGCAUGCUACACAACAGGCCUGCAGUUGUUGGCUUCCCUCCUGGGCAAGGAGGAGCAGGCCAGAGCCCCUUUUGCUUCCUUUUCCUGCCCAUGCCACCUCUCGAAGCCGGGCACAGGUUGCCAGGAGGUGACAUGAAAGAGGAGGAAACUCCAUGACCUCUACAUCCCCCGCAGUCCUCCCAGCGGGGGAGGACUUCUCUGCUGCUCCGAAGAACAUCAUGCACUCCACACACACACACACACACACACACACACACACACACACACACCUCUUGCGGUCGCACUAGUGUGGAAUUCUCGGGUGUCAAGG
B11: ENSMUSG00000022095.185|Fam160b2 (ssRNA)
RNA: GGGAGUUCUACAGUCCGACGAUCGCUUCGAUAUCCGCAUGCUAUUACCUCACAACAGGCCUGCAGUUGUUGGCUUCCCUCCUGGGCAAGGAGGAGCAGGCCAGAGCCCCUUUUGCUUCCUUUUCCUGCCCAUGCCACCUCUCGAAGCCGGGCACAGGUUGCCAGGAGGUGACAUGAAAGAGGAGGAAACUCCAUGACCUCUACAUCCCCCGCAGUCCUCCCAGCGGGGGAGGACUUCUCUGCUGCUCCGAAGAACAUCAUGCACUCCUGUGUGUGUGUGUGAGUGUGUGUGUGUGUGUGUGUGCUCUUGCGGUCGCACUAGUGUGGAAUUCUCGGGUGUCAAGG
B12: ENSMUSG00000022095.194|Fam160b2 (ssRNA)
RNA: GGGAGUUCUACAGUCCGACGAUCGCUUCGAUAUCCGCAUGCUAGGCCAGAGCCCCUUUUGCUUCCUUUUCCUGCCCAUGCCACCUCUCGAAGCCGGGCACAGGUUGCCAGGAGGUGACAUGAAAGAGGAGGAAACUCCAUGACCUCUACAUCCCCCGCAGUCCUCCCAGCGGGGGAGGACUUCUCUGCUGCUCCGAAGAACAUCAUGCACUCCUGUGUGUGUGUGUGAGUGUGUGUGUGUGUGUGUGUGUGUGUGUGUGUGUAUGUGUGUGUAUAUGUGUGUGUGUGUGUGUAUGUGUGUGUGCUCUUGCGGUCGCACUAGUGUGGAAUUCUCGGGUGUCAAGG
B13: ENSMUSG00000022095.190|Fam160b2 (ssRNA)
RNA: GGGAGUUCUACAGUCCGACGAUCGCUUCGAUAUCCGCAUGCUAUUCCCUCCUGGGCAAGGAGGAGCAGGCCAGAGCCCCUUUUGCUUCCUUUUCCUGCCCAUGCCACCUCUCGAAGCCGGGCACAGGUUGCCAGGAGGUGACAUGAAAGAGGAGGAAACUCCAUGACCUCUACAUCCCCCGCAGUCCUCCCAGCGGGGGAGGACUUCUCUGCUGCUCCGAAGAACAUCAUGCACUCCUGUGUGUGUGUGUGAGUGUGUGUGUGUGUGUGUGUGUGUGUGUGUGUGUAUGUGUGUGUAUAUGUGCUCUUGCGGUCGCACUAGUGUGGAAUUCUCGGGUGUCAAGG
B14: ENSMUSG00000022095.193|Fam160b2 (ssRNA)
RNA: GGGAGUUCUACAGUCCGACGAUCGCUUCGAUAUCCGCAUGCUAGGAGCAGGCCAGAGCCCCUUUUGCUUCCUUUUCCUGCCCAUGCCACCUCUCGAAGCCGGGCACAGGUUGCCAGGAGGUGACAUGAAAGAGGAGGAAACUCCAUGACCUCUACAUCCCCCGCAGUCCUCCCAGCGGGGGAGGACUUCUCUGCUGCUCCGAAGAACAUCAUGCACUCCUGUGUGUGUGUGUGAGUGUGUGUGUGUGUGUGUGUGUGUGUGUGUGUGUAUGUGUGUGUAUAUGUGUGUGUGUGUGUGUAUGUGCUCUUGCGGUCGCACUAGUGUGGAAUUCUCGGGUGUCAAGG
B15: ENSMUSG00000022095.192|Fam160b2 (ssRNA)
RNA: GGGAGUUCUACAGUCCGACGAUCGCUUCGAUAUCCGCAUGCUACAAGGAGGAGCAGGCCAGAGCCCCUUUUGCUUCCUUUUCCUGCCCAUGCCACCUCUCGAAGCCGGGCACAGGUUGCCAGGAGGUGACAUGAAAGAGGAGGAAACUCCAUGACCUCUACAUCCCCCGCAGUCCUCCCAGCGGGGGAGGACUUCUCUGCUGCUCCGAAGAACAUCAUGCACUCCUGUGUGUGUGUGUGAGUGUGUGUGUGUGUGUGUGUGUGUGUGUGUGUGUAUGUGUGUGUAUAUGUGUGUGUGUGUGUGCUCUUGCGGUCGCACUAGUGUGGAAUUCUCGGGUGUCAAGG
B16: ENSMUSG00000022095.186|Fam160b2 (ssRNA)
RNA: GGGAGUUCUACAGUCCGACGAUCGCUUCGAUAUCCGCAUGCUACACAACAGGCCUGCAGUUGUUGGCUUCCCUCCUGGGCAAGGAGGAGCAGGCCAGAGCCCCUUUUGCUUCCUUUUCCUGCCCAUGCCACCUCUCGAAGCCGGGCACAGGUUGCCAGGAGGUGACAUGAAAGAGGAGGAAACUCCAUGACCUCUACAUCCCCCGCAGUCCUCCCAGCGGGGGAGGACUUCUCUGCUGCUCCGAAGAACAUCAUGCACUCCUGUGUGUGUGUGUGAGUGUGUGUGUGUGUGUGUGUGUGUGUGCUCUUGCGGUCGCACUAGUGUGGAAUUCUCGGGUGUCAAGG

These binders were tested against TDP-43 (Homo sapiens, UniProt Q13148 1-414) (assay: RNA Bind-n-Seq with designed 260-mer pool; 25 mM Tris-HCl, 150 mM KCl, 3 mM MgCl2, BSA (printed 500 mg/mL), 20 units/mL SUPERase IN; pH not stated; 500 nM RNA pool, 1 h, 4 C; TDP-43 5, 50, 500 nM; high values mean tight binding). Conditions: protein: recombinant; tags: SBP (GST cleaved off with PreScission; pGEX-GST-SBP).
Sequence of TDP-43 (Q13148 whole entry): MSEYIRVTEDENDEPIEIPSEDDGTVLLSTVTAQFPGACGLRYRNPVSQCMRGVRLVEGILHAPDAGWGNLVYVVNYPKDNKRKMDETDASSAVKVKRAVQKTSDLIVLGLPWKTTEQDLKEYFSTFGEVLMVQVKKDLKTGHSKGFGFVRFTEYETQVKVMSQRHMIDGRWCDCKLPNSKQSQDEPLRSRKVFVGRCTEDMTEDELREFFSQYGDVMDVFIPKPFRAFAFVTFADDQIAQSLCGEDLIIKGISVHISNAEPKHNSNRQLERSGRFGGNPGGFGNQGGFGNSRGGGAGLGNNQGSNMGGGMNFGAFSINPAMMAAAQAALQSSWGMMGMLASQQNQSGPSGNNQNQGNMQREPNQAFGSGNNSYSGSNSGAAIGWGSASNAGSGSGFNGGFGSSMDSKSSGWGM
How it was run: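 Binding (R) is the ratio of each oligo's mapped-read-normalized abundance in the bound fraction to its abundance in the input. To obtain it, SBP-tagged recombinant TDP-43 (5, 50 or 500 nM) on streptavidin beads was incubated with 500 nM of an in vitro-transcribed 260-nt 3′ UTR oligo pool for 1 h at 4 °C in 25 mM Tris-HCl, 150 mM KCl, 3 mM MgCl2, BSA and SUPERase IN. The RNA retained after washing was released with biotin, then reverse transcribed, amplified by PCR and sequenced.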
With B1 the binding signal was 0.424 R (bound/input frequency ratio).
B2 was tested, and the binding signal was 0.502 R (bound/input frequency ratio).
For B3, the binding signal was 2.93 R (bound/input frequency ratio).
In the case of B4, the binding signal is reported as 1.22 R (bound/input frequency ratio).
For B5, the binding signal was 0.481 R (bound/input frequency ratio).
For B6, the binding signal was 5.73 R (bound/input frequency ratio).
With B7 the binding signal was 3.46 R (bound/input frequency ratio).
For B8, the binding signal was 1.73 R (bound/input frequency ratio).
B9 was tested, and the binding signal was 3.13 R (bound/input frequency ratio).
For B10, the binding signal was 2.91 R (bound/input frequency ratio).
With B11 the binding signal was 4.85 R (bound/input frequency ratio).
For B12, the binding signal was 7.48 R (bound/input frequency ratio).
B13 was tested, and the binding signal was 7.2 R (bound/input frequency ratio).
B14 was tested, and the binding signal was 8.43 R (bound/input frequency ratio).
With B15 the binding signal was 8.2 R (bound/input frequency ratio).
In the case of B16, the binding signal is reported as 6.14 R (bound/input frequency ratio).

Source: publication PMC12864922, “TDP-43 directly inhibits mRNA accumulation in neurites through modulation of mRNA stability”
